Source: PubChem BioAssay AID1159580 (chemical genetic matrix, 2015)
“And” between values parts separate entries of the source, which are not always exact repeats. Identical values can stand only once. Among all 5,500 compounds or so, about 2,000 (36%) were called active. Roughly 18% stayed inconclusive and do not appear here. No stated cut-off is given here; in the data, active means normalized growth mostly below about 0.91 (no sharp cut-off); inconclusive means no clear call, values can overlap the other calls; inactive means mostly above about 0.92. Some of the results follow.

Assay: chemical genetic growth profiling, strain panel (AID 1159580);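 further: tested at 20 µM; growth read once vehicle control cultures reached saturation at 30 °C; 1 = growth at the plate median or of vehicle wells; lower values mean less growth of the strain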
Conditions: S. cerevisiae deletion strains, growth OD

Measured: normalized growth

C[N+]1(C)CCCC(OC(=O)C(O)(c2ccccc2)c2ccccc2)C1 (configuration not stated)
inactive: locus YBR021W, strain FUR4, hits give low values 1.01 | locus YBR229C, strain ROT2, hits give low values 1.01 | locus YCL029C, strain bik1, hits give low values 0.988 | locus YDL035C, strain GPR1, hits give low values 1.02 | locus YDL074C, strain BRE1, hits give low values 1.01 | locus YDL101C, strain DUN1, hits give low values 0.999 | locus YDL185W, strain tfp1, hits give low values 0.961 | locus YDL192W, strain arf1, hits give low values 0.983 | locus YDR101C, strain arx1, hits give low values 1 | locus YDR150W, strain NUM1, hits give low values 1 | locus YDR162C, strain NBP2, hits give low values 1.01 | locus YDR318W, strain mcm21, hits give low values 0.976 | locus YDR388W, hits give low values 0.997 | locus YDR502C, strain sam2, hits give low values 0.989 | locus YEL061C, strain CIN8, hits give low values 0.999 | locus YER110C, hits give low values 0.968 | locus YER155C, strain BEM2, hits give low values 1 | locus YER167W, strain BCK2, hits give low values 0.995 | locus YGL078C, strain dbp3, hits give low values 0.976 | locus YGL086W, strain mad1, hits give low values 1.02 | locus YGL248W, strain PDE1, hits give low values 1 | locus YGR078C, strain PAC10, hits give low values 1 | locus YGR135W, strain pre9, hits give low values 0.937 | locus YGR252W, strain gcn5, hits give low values 0.936 | locus YHR030C, strain SLT2, hits give low values 1 and 1.03 | locus YHR079C, strain IRE1 (second series), hits give low values 0.982 | locus YHR079C, strain IRE1, hits give low values 1.02 | locus YHR094C, strain hxt1, hits give low values 0.996 | locus YHR129C, strain ARP1, hits give low values 1 | locus YHR200W, strain rpn10, hits give low values 0.975 | locus YIL066C, strain RNR3, hits give low values 1.01 | locus YIL073C, strain SPO22, hits give low values 0.937 | locus YIL125W, strain kgd1, hits give low values 0.997 | locus YIR030C, strain dcg1, hits give low values 0.978 | locus YJL095W, strain BCK1, hits give low values 0.969 and 1.02 | locus YJL134W, strain LCB3, hits give low values 1 | locus YJL168C, strain set2, hits give low values 0.998 | locus YJL187C, strain SWE1 (second series), hits give low values 1.01 | locus YJR043C, strain POL32, hits give low values 1.03 | locus YJR066W, strain TOR1, hits give low values 0.986 | locus YKL009W, strain mrt4, hits give low values 1 | locus YKL068W, hits give low values 0.991 | locus YKL085W, strain MDH1 (second series), hits give low values 0.97 | locus YKL085W, strain MDH1, hits give low values 0.97 | locus YKR001C, strain vps1, hits give low values 0.99 | locus YLR039C, strain RIC1, hits give low values 0.94 | locus YLR058C, strain SHM2, hits give low values 0.998 | locus YLR102C, strain apc9, hits give low values 0.982 | locus YLR113W, strain HOG1, hits give low values 1.02 | locus YLR262C, strain YPT6, hits give low values 0.979 | locus YLR268W, strain sec22, hits give low values 0.996 | locus YLR330W, strain CHS5, hits give low values 0.994 | locus YLR342W, strain FKS1 (second series), hits give low values 1.01 | locus YLR371W, strain rom2, hits give low values 0.985 | locus YLR418C, strain cdc73, hits give low values 0.969 | locus YML016C, strain PPZ1, hits give low values 1 | locus YML032C, strain rad52, hits give low values 0.996 | locus YML124C, strain tub3, hits give low values 0.991 | locus YMR078C, strain ctf18, hits give low values 0.97 | locus YMR223W, strain ubp8, hits give low values 0.951 | locus YMR307W, strain GAS1, hits give low values 1.03 | locus YNL067W, strain RPL9B, hits give low values 0.997 | locus YNL153C, strain GIM3, hits give low values 1 | locus YNL183C, strain NPR1, hits give low values 0.983 | locus YNL233W, strain BNI4, hits give low values 0.997 | locus YNL250W, strain rad50, hits give low values 0.962 | locus YNL271C, strain bni1, hits give low values 0.981 | locus YNL298W, strain CLA4, hits give low values 0.968 | locus YNL307C, strain MCK1, hits give low values 0.981 | locus YNL322C, strain KRE1, hits give low values 0.99 | locus YNR052C, strain pop2, hits give low values 0.975 | locus YOL006C, strain TOP1, hits give low values 0.969 | locus YOL012C, strain htz1 0.94 | locus YOL147C, strain pex11, hits give low values 0.993 | locus YOR061W, strain CKA2, hits give low values 0.999 | locus YOR069W, strain VPS5, hits give low values 1 | locus YOR136W, strain idh2, hits give low values 0.996 | locus YOR144C, strain elg1, hits give low values 0.993 | locus YOR184W, strain ser1, hits give low values 0.981 | locus YOR231W, strain MKK1, hits give low values 1.02 | locus YOR316C, strain cot1, hits give low values 0.983 | locus YPL256C, strain CLN2, hits give low values 1.03 | locus YPR119W, strain clb2, hits give low values 0.979 | locus YPR141C, strain kar3, hits give low values 0.983 | locus YPR163C, strain tif3, hits give low values 0.984 | locus YPR167C, strain met16, hits give low values 0.987 | strain wtn01, hits give low values 0.975
